Screening data (PubChem BioAssay)
SKKanGAS inh = SKKanGAS growth inhibition. AID 1662. 300,000 tested, 1.3% active. S. pyogenes SKKanGAS, kanamycin growth, BacTiter-Glo, 6 h. inhibition, % at 7.5 µM;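 active means mean replicate score, as percent of positive control median, at least 50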;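 further: strain carries kanamycin resistance gene driven by streptokinase promoter and grows in 40 µg/ml kanamycin; loss of luminescence reflects streptokinase promoter inhibition or plain growth inhibition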
tim10-1 inh = inhibits growth of tim10-1 mutant yeast; 330,000 tested, 2.2% active; S. cerevisiae tim10-1 ts strain growth, BacTiter-Glo, 24 h; inhibition, % at 20 µM; AID 463190;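 active means inhibition of at least 40%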;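 further: mutant grown at 25 °C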
PfHsp90 yeast 2 = growth inhibition of yeast expressing Plasmodium Hsp90 | S. cerevisiae expressing PfHsp90, BacTiter-Glo ATP, 48 h; yeast lacking PDR1 and PDR3 efflux regulators | inhibition, % at 9.4 µM | 310,000 tested, 0.32% active;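 active means every replicate shows inhibition above about 80%, whatever the replicate mean, limit read from the data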
NLRP3 yeast inh = inhibitors of NALP3 inflammasome in yeast; Yeast reconstituted NLRP3/ASC/caspase-1, beta-gal luminescence, 24 h; inhibition, % at 10 µM; 330,000 tested, 0.39% active; AID 2825;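 active means inhibition of 50% or more; inactive means inhibition below 50%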
TIM10 inh = inhibits growth of TIM10 yeast strain; S. cerevisiae TIM10 strain growth, BacTiter-Glo luminescence, 24 h; inhibition, % at 10 µM; 330,000 tested, 1.4% active;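 active means inhibition of 40% or more at the single tested concentration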;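 further: wild-type TIM10 isogenic control strain grown at permissive 25 °C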
tim23-1 inh = growth inhibitors of tim23-1 mutant yeast; inhibition, % at 20 µM; S. cerevisiae tim23-1 growth, BacTiter-Glo luminescence, 24 h; AID 463212; 330,000 tested, 1.3% active;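 active means growth inhibition of the mutant yeast at or above 50%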;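 further: temperature-sensitive mutant grown at 25 °C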
tim23-1 confirm = tim23-1 yeast growth inhibition, confirmed | inhibition, % at 20 µM | 4,400 tested, 83% active | shares compounds with tim23-1 inh | S. cerevisiae tim23-1 growth, BacTiter-Glo luminescence, 24 h | AID 463218;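 active means inhibition above about 39% in either of two replicate wells at 20 µM, limit read from the data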;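 further: temperature-sensitive tim23-1 mutant grown at 25 °C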
A number is an active result; – = inactive; · = not tested or not shown. In the library only some 4.6% were active in any assay of this set; here they are far more common.

SMILES	SKKanGAS inh	tim10-1 inh	PfHsp90 yeast 2	NLRP3 yeast inh	TIM10 inh	tim23-1 inh	tim23-1 confirm
Cc1cc(NCCCO)n2nc(-c3cccs3)cc2n1	–	–	–	–	–	–	·
O=S(=O)(c1ccc(Cl)s1)N1CCN(Cc2ccccc2)CC1	–	–	–	–	–	–	·
CN(C)C(=O)CCSc1nnc(-c2ccco2)o1	–	–	–	–	–	–	·
CCCCn1c(N)c(N(CC(C)C)C(=O)C2=NN(c3cc(C)ccc3C)C(=O)CC2)c(=O)[nH]c1=O	–	–	·	–	–	–	·
CCCCn1c(N)c(N(CCOC)C(=O)C2CCN(c3ncnc4sc(C)c(C)c34)CC2)c(=O)[nH]c1=O	–	–	·	–	–	53	47
CCN(CC(=O)Nc1ccc(NC(C)=O)cc1)C(=O)CC1OC(=O)c2ccccc21 (stereo unspecified)	–	–	–	–	–	–	·
Cc1cccc(C2=NN(c3ccccc3)[C@H](CO)[C@H]2c2ccc(F)cc2)c1	·	–	–	·	–	51	–
O=C(NC(=S)NC(=O)c1ccccc1F)c1ccccc1F	–	–	–	–	–	54	48
O=C1/C(=C/c2cccc(Br)c2)SC(=S)N1/N=C/c1cc([N+](=O)[O-])ccc1O	–	–	–	–	–	82	–
Cc1c(C(=O)Nc2ccc(S(=O)(=O)N3CCOCC3)cc2)cccc1[N+](=O)[O-]	–	–	–	–	–	–	·
Cc1cc(N=NC(=O)c2ccccc2)ccc1O	·	–	–	–	–	–	·
CC(Sc1ccccc1)C(=O)NCCc1ccccc1 (stereo unspecified)	–	–	–	–	–	–	·
Cc1ccc2nc(N3CCN(C)CC3)c(C=O)c(=O)n2c1	–	–	–	–	–	–	·
COc1cc(-c2nnc(NC(=O)CS(=O)(=O)c3ccc(C)cc3)o2)cc(OC)c1OC	–	–	–	–	–	–	·
CCOC(=O)c1ccc2[nH]c(C)c(C)c2c1	–	–	–	–	–	–	·
Cc1cccc(/C=c2\s/c(=C\C(=O)C(C)(C)C)[nH]c2=O)c1	77	–	–	–	–	50	54
COc1cccc(Nc2nc(-c3sc(C)nc3C)cs2)c1	–	–	–	–	–	55	46
Cc1ccc(C#CC[N+]2(C)CCCCC2)cc1	–	–	·	–	–	–	·
CCOc1ccc(S(=O)(=O)n2cc(F)c(=O)[nH]c2=O)cc1[N+](=O)[O-]	–	–	–	–	–	–	·
OC[C@@H]1[C@@H](c2ccccc2)C(c2ccccc2)=NN1c1ccccc1	·	–	–	·	–	–	·
COc1ccccc1NC(=O)CSc1nnc(CCNC(=O)c2ccc(C)cc2)n1C	·	–	–	–	–	–	·
c1cnc2ccc3ncccc3c2c1	–	–	–	–	–	–	·
CCC1CCc2sc(C(=O)N(C)CC(=O)Nc3cccc(OC)c3)cc2C1 (stereo unspecified)	·	–	–	–	–	51.1	41.0
O=c1[nH]c(-c2ccco2)nc2sc3c(c12)CCCC3	–	–	–	–	–	50.3	48.5
CCC1(C)CC2(CCCN(CCC(=O)c3ccccc3)C2)CCO1 (stereo unspecified)	–	–	–	–	–	–	·
SMILES	SKKanGAS inh	tim10-1 inh	PfHsp90 yeast 2	NLRP3 yeast inh	TIM10 inh	tim23-1 inh	tim23-1 confirm
O=C(N/N=C/c1ccco1)c1ccc(Br)o1	–	–	–	–	–	–	·
O=Cc1cccc(OCc2cccc3ccccc23)c1	–	–	–	–	–	57.5	–
Cc1ccc2c(c1)C(=O)C(=O)N2Cc1ccccc1	·	–	–	–	–	73	62
Fc1ccccc1NC(=S)NCCc1ccc(Cl)cc1	·	–	–	–	–	55	55
Cc1nc2ccccc2c(=O)n1-c1cccc(NC(=O)c2cccs2)c1	–	–	–	–	–	–	·
S=C(NCc1ccccn1)Nc1ccc(Cl)c(Cl)c1	–	–	·	–	–	55.5	46.3
O=C(Nc1ccccc1-c1nnn(CC(=O)N2CCCc3ccccc32)n1)c1ccc(Cl)cc1	–	–	–	–	–	56	–
COC(=O)c1sccc1NC(=S)NCc1ccc(Cl)cc1	–	–	–	–	–	61.7	53.3
CC(=O)NC(c1ccc(C(C)C)cc1)c1ccc2cccnc2c1O (stereo unspecified)	–	–	108	–	–	58	60
O=C(On1c(-c2ccccc2)nc2ccccc2c1=O)c1ccco1	–	–	–	–	–	75.5	57.4
